About 8,800 targets were measured; listed, in parts, are those with a hit and a random draw of the rest. About 0.5% of all pairs of compound and target were hits.
Columns and labels:
Test in all cases: log2 fold change, soluble protein after heating vs DMSO (PISA); higher = thermal stabilisation; K562 lysate, 10 uM; active = over 0.2 and 3.5 SD of the protein, either way, in both replicates (recomputed)
[1] = compound: C1=CC=C(C=C1)[C@H](COC2=CC3=C(C=C2)NC(=O)N3)NC(=O)C4=CC=CN(C4=O)CC5=CC(=C(C=C5)F)F
Summary of the method: (§1)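 Soluble protein was defined as the supernatant remaining after 21,000xg for 90 min, following pooling of heated aliquots and adjustment to 0.5% NP-40 at 4°C. Before that, crude K562 extract at 1 mg/mL protein in PBS pH 7.4 with 1 mM MgCl2 was treated with 10 μM compound for 30 min and heated for 3 min across 48°C-58°C. Quantification used TMTpro 16plex LC-MS/MS with channel sums equalised, and values are log-two fold changes in thermal stability relative to solvent controls from duplicates.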

[2] = compound: CC1=C(SC2=C1C(=N[C@H](C3=NN=C(N32)C)CC(=O)N)C4=CC=C(C=C4)Cl)C
Summary of the method: as §1

[3] = compound: CC1=C2C(=CC=C1)N=C(N(C2=O)C3=CC=CC=C3C)CN4C=NC5=C(N=CN=C54)N
Summary of the method: as §1

[4] = compound: Cc1sc2c(c1C)C(c1ccc(Cl)cc1)=N[C@@H](CC(=O)OC(C)(C)C)c1nnc(C)n1-2
Summary of the method: as §1

[5] = compound: c1ccc([C@@H]2C[C@H]2NC2CCNCC2)cc1
Summary of the method: as §1

Measured: log2 fold change

AUH (UniProt Q13825)
Chain of UniProt Q13825 (Q13825 whole entry, looked up): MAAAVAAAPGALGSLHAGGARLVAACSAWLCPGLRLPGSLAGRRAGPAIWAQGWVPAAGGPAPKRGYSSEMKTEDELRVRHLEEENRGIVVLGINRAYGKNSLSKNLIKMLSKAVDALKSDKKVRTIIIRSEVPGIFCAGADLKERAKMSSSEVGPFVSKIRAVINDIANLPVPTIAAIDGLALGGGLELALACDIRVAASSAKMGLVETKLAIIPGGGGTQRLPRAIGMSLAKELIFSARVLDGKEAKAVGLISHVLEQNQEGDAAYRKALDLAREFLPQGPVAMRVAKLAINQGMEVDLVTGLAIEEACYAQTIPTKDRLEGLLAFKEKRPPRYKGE
inactive: [1] 0.034 | [2] 0 | [3] 0.129 | [4] -0.112 | [5] -0.009

CCDC85B (UniProt Q15834)
inactive: [1] -0.033 | [2] -0.132 | [3] 0.08 | [4] -0.04 | [5] -0.034

C18orf25 (UniProt Q96B23)
inactive: [1] 0.013 | [2] -0.035 | [3] 0.043 | [4] 0.017 | [5] -0.033

ATG13 isoform 2 (UniProt O75143)
inactive: [1] 0.001 | [2] 0.026 | [3] 0.055 | [4] 0.045 | [5] -0.166

BCAR1 isoform 6 (UniProt P56945)
inactive: [1] 0.01 | [2] 0.013 | [3] -0.045 | [4] -0.043 | [5] 0.107

CEP41 (UniProt Q9BYV8)
inactive: [1] -0.026 | [2] -0.06 | [3] -0.106 | [4] -0.068 | [5] -0.045

CDK2 (UniProt P24941)
inactive: [1] 0.006 | [2] 0.004 | [3] -0.039 | [4] 0.076 | [5] -0.028

CELF1 isoform 4 (UniProt Q92879)
inactive: [1] 0.04 | [2] -0.005 | [3] 0.07 | [4] 0.044 | [5] 0.144

CDK5RAP1 (UniProt Q96SZ6)
Chain of UniProt Q96SZ6 (Q96SZ6 whole entry, looked up): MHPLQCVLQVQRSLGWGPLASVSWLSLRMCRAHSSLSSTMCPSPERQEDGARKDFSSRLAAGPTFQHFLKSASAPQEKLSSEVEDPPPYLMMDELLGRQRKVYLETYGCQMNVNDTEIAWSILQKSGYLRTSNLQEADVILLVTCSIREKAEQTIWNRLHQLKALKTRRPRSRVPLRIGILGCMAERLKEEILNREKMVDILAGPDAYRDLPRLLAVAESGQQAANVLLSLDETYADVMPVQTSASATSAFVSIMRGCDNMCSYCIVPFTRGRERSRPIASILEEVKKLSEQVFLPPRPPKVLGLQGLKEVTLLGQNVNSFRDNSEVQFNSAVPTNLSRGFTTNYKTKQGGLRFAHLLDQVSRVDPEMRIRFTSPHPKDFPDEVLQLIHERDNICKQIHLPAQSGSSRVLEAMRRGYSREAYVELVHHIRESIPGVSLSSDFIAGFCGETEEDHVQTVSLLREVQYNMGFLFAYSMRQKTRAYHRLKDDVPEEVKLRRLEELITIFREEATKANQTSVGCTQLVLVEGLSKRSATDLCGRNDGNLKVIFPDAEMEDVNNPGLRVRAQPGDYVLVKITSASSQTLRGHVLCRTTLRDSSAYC
active: [1] 0.266
inactive: [2] -0.117 | [3] 0.05 | [4] -0.023 | [5] -0.004

BRAF (UniProt P15056)
inactive: [1] -0.024 | [2] -0.051 | [3] 0.012 | [4] -0.017 | [5] -0.06

BRD3 (UniProt Q15059)
inactive: [1] 0.027 | [3] 0.112 | [5] -0.167
active: [2] 0.631 | [4] 0.5

CAMLG (UniProt P49069)
Chain of UniProt P49069 (P49069 whole entry, looked up): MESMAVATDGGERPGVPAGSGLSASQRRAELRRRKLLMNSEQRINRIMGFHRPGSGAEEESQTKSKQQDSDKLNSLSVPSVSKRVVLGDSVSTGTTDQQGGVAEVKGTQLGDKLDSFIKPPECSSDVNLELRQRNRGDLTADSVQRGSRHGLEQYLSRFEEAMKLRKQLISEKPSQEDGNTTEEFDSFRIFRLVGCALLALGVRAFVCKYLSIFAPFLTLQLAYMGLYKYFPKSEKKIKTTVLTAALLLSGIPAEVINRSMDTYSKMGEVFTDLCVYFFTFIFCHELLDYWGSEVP
inactive: [1] 0.058 | [2] 0.003 | [3] 0.018 | [4] 0.05 | [5] 0.074

CDK1 (UniProt P06493)
Chain of UniProt P06493 (P06493 whole entry, looked up): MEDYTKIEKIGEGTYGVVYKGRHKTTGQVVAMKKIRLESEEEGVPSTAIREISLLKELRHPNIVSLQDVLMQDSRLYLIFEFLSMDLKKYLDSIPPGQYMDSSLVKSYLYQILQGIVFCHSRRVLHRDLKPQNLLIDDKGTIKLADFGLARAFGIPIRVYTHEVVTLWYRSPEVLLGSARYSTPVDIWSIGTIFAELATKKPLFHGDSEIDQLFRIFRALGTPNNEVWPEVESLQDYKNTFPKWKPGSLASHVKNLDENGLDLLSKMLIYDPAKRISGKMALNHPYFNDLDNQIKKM
inactive: [1] 0.037 | [2] -0.009 | [3] 0.042 | [4] 0.021 | [5] 0.018

BRAT1 (UniProt Q6PJG6)
inactive: [1] -0.043 | [2] -0.005 | [3] 0.027 | [4] 0.005 | [5] 0.003

CHD1L (UniProt Q86WJ1)
Chain of UniProt Q86WJ1 (Q86WJ1 whole entry, looked up): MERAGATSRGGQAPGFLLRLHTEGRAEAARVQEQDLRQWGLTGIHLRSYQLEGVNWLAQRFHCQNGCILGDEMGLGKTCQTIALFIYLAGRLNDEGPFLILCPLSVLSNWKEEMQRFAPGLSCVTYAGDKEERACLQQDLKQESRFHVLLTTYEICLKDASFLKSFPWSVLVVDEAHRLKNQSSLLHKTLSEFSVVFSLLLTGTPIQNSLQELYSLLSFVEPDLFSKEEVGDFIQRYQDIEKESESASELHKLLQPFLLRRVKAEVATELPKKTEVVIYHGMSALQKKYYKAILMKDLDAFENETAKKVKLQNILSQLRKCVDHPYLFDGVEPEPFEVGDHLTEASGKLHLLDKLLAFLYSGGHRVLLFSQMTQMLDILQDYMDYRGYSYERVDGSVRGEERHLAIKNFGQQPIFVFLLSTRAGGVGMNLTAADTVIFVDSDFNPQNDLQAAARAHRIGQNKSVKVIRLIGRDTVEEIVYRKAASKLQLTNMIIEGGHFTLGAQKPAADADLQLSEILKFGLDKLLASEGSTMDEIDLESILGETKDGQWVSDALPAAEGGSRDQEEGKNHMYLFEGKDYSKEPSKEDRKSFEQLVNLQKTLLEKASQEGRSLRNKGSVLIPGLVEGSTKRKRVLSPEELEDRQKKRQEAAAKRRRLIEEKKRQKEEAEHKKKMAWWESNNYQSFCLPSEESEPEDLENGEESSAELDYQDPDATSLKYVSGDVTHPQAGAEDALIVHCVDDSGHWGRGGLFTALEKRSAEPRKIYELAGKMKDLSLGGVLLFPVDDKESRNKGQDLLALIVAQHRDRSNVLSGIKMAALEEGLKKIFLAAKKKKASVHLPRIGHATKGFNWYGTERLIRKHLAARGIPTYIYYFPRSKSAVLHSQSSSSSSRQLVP
inactive: [1] -0.012 | [2] 0.036 | [3] 0.037 | [4] -0.009 | [5] 0.052

CARHSP1 (UniProt Q9Y2V2)
inactive: [1] -0.031 | [2] 0.027 | [3] 0.019 | [4] -0.053 | [5] 0.005

C5orf51 (UniProt A6NDU8)
inactive: [1] -0.047 | [2] -0.023 | [3] 0.001 | [4] -0.026 | [5] 0.092

C3orf33 (UniProt Q6P1S2)
inactive: [1] 0.074 | [2] 0.143 | [3] -0.386 | [4] -0.03 | [5] -0.226

BET1 (UniProt O15155)
inactive: [1] -0.053 | [2] 0.013 | [3] 0.032 | [4] 0.038 | [5] 0.009

CDAN1 (UniProt Q8IWY9)
inactive: [1] -0.011 | [2] 0.011 | [3] 0.062 | [4] 0.026 | [5] 0.005

CDK16 isoform 2 (UniProt Q00536)
inactive: [1] -0.02 | [2] -0.059 | [3] -0.11 | [4] -0.011 | [5] -0.049

CASC4 (UniProt Q6P4E1)
inactive: [1] -0.008 | [2] 0.027 | [3] 0.039 | [4] -0.015 | [5] -0.055

BORCS5 (UniProt Q969J3)
inactive: [1] -0.12 | [2] 0 | [3] -0.015 | [4] -0.005 | [5] -0.011

CDK13 (UniProt Q14004)
Chain of UniProt Q14004 (Q14004 whole entry, looked up): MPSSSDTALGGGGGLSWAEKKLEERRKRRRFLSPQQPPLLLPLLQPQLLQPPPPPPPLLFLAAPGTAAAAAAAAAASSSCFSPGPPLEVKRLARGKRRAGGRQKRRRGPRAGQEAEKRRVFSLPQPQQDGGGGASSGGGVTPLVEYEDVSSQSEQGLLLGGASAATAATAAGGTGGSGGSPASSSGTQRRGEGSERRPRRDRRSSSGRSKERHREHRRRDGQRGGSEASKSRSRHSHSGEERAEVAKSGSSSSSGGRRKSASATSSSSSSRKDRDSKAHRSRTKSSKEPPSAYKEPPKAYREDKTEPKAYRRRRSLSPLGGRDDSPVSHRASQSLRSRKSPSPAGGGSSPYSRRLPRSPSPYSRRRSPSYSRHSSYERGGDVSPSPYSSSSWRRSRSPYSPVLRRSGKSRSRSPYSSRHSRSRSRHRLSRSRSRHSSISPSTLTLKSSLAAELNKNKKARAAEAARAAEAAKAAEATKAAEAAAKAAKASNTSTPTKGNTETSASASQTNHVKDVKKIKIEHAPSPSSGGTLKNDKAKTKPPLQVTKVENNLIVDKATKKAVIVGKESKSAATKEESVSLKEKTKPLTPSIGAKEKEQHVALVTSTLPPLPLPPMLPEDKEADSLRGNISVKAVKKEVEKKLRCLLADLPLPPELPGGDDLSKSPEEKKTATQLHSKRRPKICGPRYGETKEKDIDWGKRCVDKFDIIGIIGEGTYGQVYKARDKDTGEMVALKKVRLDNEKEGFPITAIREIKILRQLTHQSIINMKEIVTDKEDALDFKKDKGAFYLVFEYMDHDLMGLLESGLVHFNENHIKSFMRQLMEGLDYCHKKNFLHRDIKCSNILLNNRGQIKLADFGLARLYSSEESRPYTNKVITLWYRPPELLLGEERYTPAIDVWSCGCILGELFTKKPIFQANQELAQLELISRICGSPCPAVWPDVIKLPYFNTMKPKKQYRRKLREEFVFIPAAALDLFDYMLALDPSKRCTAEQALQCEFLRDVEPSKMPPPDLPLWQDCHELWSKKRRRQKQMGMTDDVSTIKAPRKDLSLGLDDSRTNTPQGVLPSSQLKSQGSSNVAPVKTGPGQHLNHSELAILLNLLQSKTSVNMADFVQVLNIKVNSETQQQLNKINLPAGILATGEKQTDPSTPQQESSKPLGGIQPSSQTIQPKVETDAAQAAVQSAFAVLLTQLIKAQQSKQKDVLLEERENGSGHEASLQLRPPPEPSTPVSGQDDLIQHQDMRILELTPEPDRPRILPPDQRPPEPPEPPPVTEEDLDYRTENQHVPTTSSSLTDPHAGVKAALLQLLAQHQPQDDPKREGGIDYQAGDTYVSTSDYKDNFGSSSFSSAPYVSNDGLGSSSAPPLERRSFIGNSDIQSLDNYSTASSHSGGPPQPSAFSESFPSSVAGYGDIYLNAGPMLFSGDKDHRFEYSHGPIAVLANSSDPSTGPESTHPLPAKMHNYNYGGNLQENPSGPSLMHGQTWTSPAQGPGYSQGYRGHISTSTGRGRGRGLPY
inactive: [1] -0.091 | [2] -0.031 | [3] -0.052 | [4] 0.049 | [5] 0.052

ATM (UniProt Q13315)
inactive: [1] -0.015 | [2] 0.013 | [3] -0.037 | [4] 0.038 | [5] -0.036

CARD11 (UniProt Q9BXL7)
inactive: [1] 0.193 | [2] 0.252 | [3] 0 | [4] -0.084 | [5] -0.019

CCPG1 isoform 5 (UniProt Q9ULG6)
inactive: [1] -0.069 | [2] -0.118 | [3] 0.046 | [4] -0.082 | [5] -0.026

BSDC1 (UniProt Q9NW68)
inactive: [1] 0.155 | [2] -0.025 | [3] 0.021 | [4] -0.004 | [5] -0.026

CARNMT1 (UniProt Q8N4J0)
Chain of UniProt Q8N4J0 (Q8N4J0 whole entry, looked up): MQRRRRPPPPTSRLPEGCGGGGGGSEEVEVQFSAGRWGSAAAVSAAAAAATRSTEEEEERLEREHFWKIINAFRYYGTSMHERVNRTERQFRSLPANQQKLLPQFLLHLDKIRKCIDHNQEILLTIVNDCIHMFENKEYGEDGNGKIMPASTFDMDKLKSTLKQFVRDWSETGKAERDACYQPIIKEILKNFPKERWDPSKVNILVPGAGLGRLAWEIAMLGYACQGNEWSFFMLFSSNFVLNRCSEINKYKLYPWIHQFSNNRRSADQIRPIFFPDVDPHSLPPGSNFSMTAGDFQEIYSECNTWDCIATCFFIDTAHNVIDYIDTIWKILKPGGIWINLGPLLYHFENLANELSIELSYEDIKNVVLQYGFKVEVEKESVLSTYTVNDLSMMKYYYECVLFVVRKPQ
inactive: [1] 0.032 | [2] -0.003 | [3] 0.072 | [4] -0.039 | [5] -0.174

ATAD1 (UniProt Q8NBU5)
Chain of UniProt Q8NBU5 (Q8NBU5 whole entry, looked up): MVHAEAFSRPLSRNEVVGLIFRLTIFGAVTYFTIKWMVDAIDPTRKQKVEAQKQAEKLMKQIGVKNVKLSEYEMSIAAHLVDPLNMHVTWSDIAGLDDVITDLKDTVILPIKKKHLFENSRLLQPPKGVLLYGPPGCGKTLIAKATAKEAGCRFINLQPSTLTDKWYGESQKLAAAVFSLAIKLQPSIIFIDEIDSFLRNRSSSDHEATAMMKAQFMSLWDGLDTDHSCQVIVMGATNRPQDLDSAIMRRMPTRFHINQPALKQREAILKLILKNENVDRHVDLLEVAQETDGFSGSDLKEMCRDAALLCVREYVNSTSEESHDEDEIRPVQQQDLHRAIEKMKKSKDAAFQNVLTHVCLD
inactive: [1] -0.052 | [2] 0.032 | [3] -0.015 | [4] -0.092 | [5] 0.002

CAMKK2 (UniProt Q96RR4)
inactive: [1] 0.002 | [2] -0.047 | [3] 0.072 | [4] 0.051 | [5] -0.013

CBR1 (UniProt P16152)
inactive: [1] 0.03 | [2] -0.004 | [3] 0.013 | [4] -0.021 | [5] -0.056

CHAF1A (UniProt Q13111)
inactive: [1] -0.099 | [2] 0.136 | [3] 0.041 | [4] 0.017 | [5] 0.022

CHD4 isoform 2 (UniProt Q14839)
inactive: [1] 0 | [2] 0.003 | [3] 0.029 | [4] 0.021 | [5] 0.009

CHAC2 (UniProt Q8WUX2)
Chain of UniProt Q8WUX2 (Q8WUX2 whole entry, looked up): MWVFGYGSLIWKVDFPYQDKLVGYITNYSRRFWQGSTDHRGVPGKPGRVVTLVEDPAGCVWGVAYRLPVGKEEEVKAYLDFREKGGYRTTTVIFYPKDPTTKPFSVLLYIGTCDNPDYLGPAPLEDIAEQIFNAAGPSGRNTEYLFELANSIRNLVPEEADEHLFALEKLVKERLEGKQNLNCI
inactive: [1] 0.079 | [2] 0.005 | [3] 0.028 | [4] -0.025
active: [5] 0.344

ATP6V0A2 (UniProt Q9Y487)
inactive: [1] -0.011 | [2] -0.017 | [3] 0.026 | [4] -0.015 | [5] -0.114

CDK11B (UniProt P21127)
inactive: [1] -0.035 | [2] 0.029 | [3] 0.005 | [4] 0.035 | [5] -0.001

CCNB2 (UniProt O95067)
inactive: [1] -0.005 | [2] 0.026 | [3] 0.047 | [4] 0.048 | [5] 0.033

BLM (UniProt P54132)
inactive: [1] 0.059 | [2] 0.03 | [3] -0.005 | [4] -0.002 | [5] 0.114

BUD23 isoform 3 (UniProt O43709)
inactive: [1] 0.076 | [2] 0.03 | [3] 0.021 | [4] 0 | [5] -0.154

CDC45 isoform 3 (UniProt O75419)
inactive: [1] 0.076 | [2] -0.01 | [3] 0 | [4] -0.018 | [5] 0.026

CDKN1B (UniProt P46527)
inactive: [1] 0.059 | [2] -0.038 | [3] 0.146 | [4] 0.101 | [5] 0.02

CALM2 (UniProt P0DP24)
inactive: [1] -0.07 | [2] -0.177 | [3] 0.009 | [4] -0.088 | [5] -0.001

CES2 isoform 4 (UniProt O00748)
inactive: [1] 0.129 | [2] 0.159 | [3] -0.089 | [4] 0.093 | [5] -0.07

CCDC47 (UniProt Q96A33)
inactive: [1] -0.043 | [2] 0.005 | [3] 0.022 | [4] 0.017 | [5] 0.018

C2CD5 isoform 3 (UniProt Q86YS7)
inactive: [1] 0.015 | [2] 0.059 | [3] 0.014 | [4] -0.009 | [5] -0.169

CAPNS1 (UniProt P04632)
inactive: [1] 0 | [2] -0.041 | [3] -0.067 | [4] 0.057 | [5] -0.014

CHCHD7 isoform 4 (UniProt Q9BUK0)
Chain of UniProt Q9BUK0 (Q9BUK0 whole entry, looked up): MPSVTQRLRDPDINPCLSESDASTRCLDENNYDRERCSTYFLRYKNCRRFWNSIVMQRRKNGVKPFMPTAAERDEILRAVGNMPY
inactive: [1] 0.08 | [2] -0.052 | [3] 0.074 | [4] -0.071 | [5] -0.22

CANX isoform 2 (UniProt P27824)
inactive: [1] 0.05 | [2] -0.022 | [3] -0.005 | [4] -0.027 | [5] -0.046

ATXN2 (UniProt F8WB05)
inactive: [1] -0.17 | [2] 0.212 | [3] 0.146 | [4] 0.004 | [5] 0.022

CFDP1 (UniProt Q9UEE9)
inactive: [1] 0.051 | [2] -0.03 | [3] -0.017 | [4] -0.03 | [5] -0.124

CARS isoform 3 (UniProt P49589)
inactive: [1] -0.026 | [2] 0.014 | [3] 0.007 | [4] 0.035 | [5] 0.03

— the supplement of paper PMC10849652
